The structures appear in SMILES notation. “And” between values parts separate entries of the source, which are not always exact repeats. Equal entries are not always repeated. Records with an inconclusive call do not appear. Some structures have more than one record in an assay (separate samples or runs), and their calls can disagree. The source made the active and inactive calls. Unless noted, calls come from the whole dose curve; as a rule, active = well fitted curve in the direction sought with a large enough effect in the repeat runs; inconclusive = weak or mixed curves; inactive = no such curve, though single readings can be large; an effect the other way counts as inactive or inconclusive.

A short description of test [1]: Human pregnane X receptor (PXR) small molecule agonists, qHTS cell viability counter screen (AID 1346977). Note: nearly all actives have a fitted effect of over 50% in size. Note: potency is the fitted concentration of half-maximal effect. Put shortly:
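Tox21 qHTS format; PXR-Luc HepG2, 2,000/well, charcoal-stripped FBS 5%. Cpd exposure 24hr. Read: CellTiter-Fluor fluorescence, multiplexed with luciferase.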
(qHTS replaces the single test concentration by a dilution series.)

A short description of test [2]: Caspase-3/7 induction in HepG2 cells by small molecules, qHTS assay (AID 1346978). Note: nearly all actives have a fitted effect of over 15% in size. Note: potency is the fitted concentration of half-maximal effect. An outline of the steps: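 Wild-type HepG2 cells, 2,000/well, settled 5 hr at 37 C and 5% CO2, then compound-treated for 17 hr; caspase-3/7 activity read by luminescent Caspase-Glo 3/7 after 30 min at room temperature.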
Test [3] is described as follows: Caspase-3/7 induction in CHO-K1 cells by small molecules, qHTS cell viability counter screen (AID 1346979). Note: nearly all actives have a fitted effect of over 35% in size. Note: potency is the fitted concentration of half-maximal effect. An outline of the steps: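 CellTiter-Fluor viability check, qHTS format: wild-type CHO-K1, 16hr compound treatment, 1hr reagent incubation, fluorescence read.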
The nature of test [4]: Caspase-3/7 induction in CHO-K1 cells by small molecules, qHTS assay (AID 1346980). Note: nearly all actives have a fitted effect of over 15% in size. Note: potency is the fitted concentration of half-maximal effect. Put shortly:
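Wild-type CHO-K1 cells exposed to compounds for 17hr at 37 C, 5% CO2. Caspase-3/7 activity then measured by Caspase-Glo 3/7 luminescence after 30min at room temperature.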

Test [5] in a line: Caspase-3/7 induction in HepG2 cells by small molecules, qHTS cell viability counter screen (AID 1346981). Note: nearly all actives have a fitted effect of over 30% in size. Note: potency is the fitted concentration of half-maximal effect. An outline of the steps:
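Wild-type HepG2 cells, 2,000/well, settled 5 hr at 37 C, 5% CO2 before compound addition. Viability read by CellTiter-Fluor fluorescence, reagent added after 16 hr compound exposure, then 1 hr at 37C, in the same wells as the caspase read.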

Test [6] has as its target Nuclear receptor subfamily 1 group I member 2 (Homo sapiens) (UniProt O75469). Description: Human pregnane X receptor (PXR) small molecule agonists, qHTS assay (AID 1346982). Note: nearly all actives have a fitted effect of over 35% in size. Note: potency is the fitted concentration of half-maximal effect. An outline of the steps: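 PXR-Luc HepG2 reporter cells (CYP3A4-driven luciferase) in 5% charcoal-stripped FBS medium, plated 5 h before compound addition, then treated 24 h at 37C. Luciferase read by ONE-Glo luminescence after 30 min at room temperature.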

Test [7] deals with Acetylcholinesterase (Homo sapiens) (UniProt P22303). Description: Acetylcholinesterase (AChE) small molecule antagonists: colormetric cell-based qHTS assay (AID 1347395; calls by dose curve; note: nearly all actives have a fitted effect of over 30% in size; note: potency is the fitted concentration of half-maximal effect). An outline of the steps: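 AChE inhibition read colorimetrically via DTNB–thiocholine in SH-SY5Y cells. Compound 30 min, substrate 90 min, both 37 C.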
The target of test [8] is Nuclear receptor subfamily 1 group I member 2 (Homo sapiens) (UniProt O75469). Briefly: CYP3A4 induction through human pregnane X receptor (PXR) by small molecules, qHTS assay (AID 1346984). Note: nearly all actives have a fitted effect of over 40% in size. Note: potency is the fitted concentration of half-maximal effect. Put shortly:
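DPX-2 HepG2 cells carrying a PXR response element and CYP3A4-promoter luciferase construct, treated with compounds 24 hr at 37C. Then P450-Glo CYP3A4 Luciferin-IPA substrate (3uM final) for 3 hr at 37C, One-Glo added, luminescence read.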

Test [9] shares this target. Description: Human pregnane X receptor (PXR) activation by small molecules, qHTS assay (AID 1346985). Note: nearly all actives have a fitted effect of over 40% in size. Put shortly:
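DPX-2 cells (HepG2 co-transfected with a PXR response element and a CYP3A4-promoter luciferase construct) were seeded at 2,000 per well, rested 5 hr at 37C, then exposed to DMSO-dissolved compounds for 24 hr. Activation was read as luciferase luminescence.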

Test [10] deals with Nuclear receptor subfamily 1 group I member 2 (Rattus norvegicus) (UniProt Q9R1A7). Briefly: Rat pregnane X receptor (rPXR) activation by small molecules, qHTS assay (AID 1346983). Note: nearly all actives have a fitted effect of over 20% in size. The settings on record: rPXR luciferase reporter cells, One-Glo luminescence, 24 h; max activation: stronger effect = higher value. An outline of the steps:
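Cell-based rPXR activation assay: rPXR cells, 2,000 per well, rested 5hr at 37 C, then exposed to compounds in DMSO for 24 hr at 37 C. Luciferase activity read by One-Glo luminescence after 30 min at room temperature.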
% is set by controls: 0 for no effect and ±100 for the full control effect.

Nuclear receptor subfamily 1 group I member 2 (Homo sapiens), sequence (O75469 whole entry, looked up): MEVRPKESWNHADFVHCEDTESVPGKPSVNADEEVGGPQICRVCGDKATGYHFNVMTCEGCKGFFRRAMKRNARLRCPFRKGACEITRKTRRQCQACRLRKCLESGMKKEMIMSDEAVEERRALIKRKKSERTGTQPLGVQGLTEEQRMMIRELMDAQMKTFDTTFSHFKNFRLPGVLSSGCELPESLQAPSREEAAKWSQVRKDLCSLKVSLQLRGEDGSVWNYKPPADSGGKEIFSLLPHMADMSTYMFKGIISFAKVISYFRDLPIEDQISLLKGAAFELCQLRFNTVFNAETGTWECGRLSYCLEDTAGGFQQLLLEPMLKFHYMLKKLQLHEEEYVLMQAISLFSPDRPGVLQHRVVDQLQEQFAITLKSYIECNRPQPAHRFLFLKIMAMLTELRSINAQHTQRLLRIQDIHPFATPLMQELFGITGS
Acetylcholinesterase (Homo sapiens), sequence (P22303 whole entry, looked up): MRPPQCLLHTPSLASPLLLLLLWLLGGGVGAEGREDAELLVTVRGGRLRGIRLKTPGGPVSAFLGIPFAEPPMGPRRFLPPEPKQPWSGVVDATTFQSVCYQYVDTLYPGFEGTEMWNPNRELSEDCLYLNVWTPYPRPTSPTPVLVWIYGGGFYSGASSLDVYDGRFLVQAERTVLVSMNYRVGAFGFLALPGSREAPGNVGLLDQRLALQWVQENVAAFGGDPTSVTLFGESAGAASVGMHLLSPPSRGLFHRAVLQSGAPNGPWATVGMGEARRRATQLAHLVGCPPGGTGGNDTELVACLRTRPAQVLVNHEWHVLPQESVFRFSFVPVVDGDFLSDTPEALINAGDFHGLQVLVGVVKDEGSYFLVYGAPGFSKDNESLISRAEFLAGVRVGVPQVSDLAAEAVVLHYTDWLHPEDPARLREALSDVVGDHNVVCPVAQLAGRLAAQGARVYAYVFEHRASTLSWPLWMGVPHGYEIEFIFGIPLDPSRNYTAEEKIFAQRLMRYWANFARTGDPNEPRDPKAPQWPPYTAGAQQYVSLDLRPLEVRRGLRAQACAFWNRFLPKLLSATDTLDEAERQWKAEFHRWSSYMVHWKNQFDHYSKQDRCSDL
Nuclear receptor subfamily 1 group I member 2 (Rattus norvegicus), sequence (Q9R1A7 whole entry, looked up): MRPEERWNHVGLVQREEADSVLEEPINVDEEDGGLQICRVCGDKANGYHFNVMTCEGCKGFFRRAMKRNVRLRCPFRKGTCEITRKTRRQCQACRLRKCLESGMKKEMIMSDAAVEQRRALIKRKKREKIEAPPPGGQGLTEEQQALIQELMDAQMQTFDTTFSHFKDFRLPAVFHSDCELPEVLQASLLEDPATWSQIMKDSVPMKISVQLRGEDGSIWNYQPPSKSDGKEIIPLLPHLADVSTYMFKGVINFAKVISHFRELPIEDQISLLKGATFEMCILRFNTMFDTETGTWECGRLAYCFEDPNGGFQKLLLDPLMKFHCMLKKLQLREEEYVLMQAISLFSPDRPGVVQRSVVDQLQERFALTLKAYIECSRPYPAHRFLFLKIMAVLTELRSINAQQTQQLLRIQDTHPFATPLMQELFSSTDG

For the molecule `CCC[CH2][Sn]([CH2]CCC)([CH2]CCC)[O]C(=O)c1ccccc1`, the Potency was 1.22 µM (active) in [1]; 3.06 µM (active) in test [2]; 0.77 µM (active) in test [3]; 1.93 µM (active) in test [4]; 4.86 µM (active) in test [5].

Regarding `CCN`, the Potency result in test [1], in test [2], in test [3], in test [4], in [5] and in test [6] was “inactive” each time. The Potency result in [7] is “inactive”.

With `S=C=Nc1cccc2ccccc12`, the Potency was 53.9 µM (active) in test [1], 60.5 µM (active) in test [3], 60.5 µM (active) in [5] and 10.8 µM (active) in test [6]. Further, the Potency entry in test [2], in [4] and in test [7] was “inactive” in each case.

Take `COc1cccc(C(=O)CCN[C@@H](C)[C@H](O)c2ccccc2)c1`: the figures for the Potency in test [1] and in test [3] were 29.8 µM (active) and 26.6 µM (active), respectively. In addition, the Potency result in test [2], in test [4], in test [5] and in [6] was “inactive” in each case.

On to `[Cl][Sn]([c]1ccccc1)([c]1ccccc1)[c]1ccccc1`, for which the Potency in test [1] is 1.03 µM (active); in [2], 1.46 µM (active); in test [3], 0.326 µM (active); in [4], 0.326 µM (active); in test [5], 5.8 µM (active).

On to `C1CCC2CCCCC2C1` (configuration not stated), for which the Potency entry in test [1], in test [2], in [3], in test [4] and in test [5] was “inactive” throughout.

For `Clc1ccc(COC(Cn2ccnc2)c2ccc(Cl)cc2Cl)cc1` (configuration not stated), the Potency is 45.3 µM (active) and 48.4 µM (active) and 26.6 µM (active) in test [1]; 22.7 µM (active) and 27.2 µM (active) and 23.7 µM (active) in test [3]; 50.8 µM (active) and 54.3 µM (active) in test [5]; 6.4 µM (active) and 7.66 µM (active) and 7.5 µM (active) in test [6]. The Potency result in [2] and in [4] was “inactive” each time.

With `CCCCCCCCc1ccc(O)cc1`, the Potency in test [1] is 54.8 µM (active); in test [2], 43.5 µM (active).

`CC(=O)[O-].CC(=O)[O-].O.O.[Cd+2]`: the Potency in [1] was 8.51 µM (active); in test [3], 1.7 µM (active). Besides, the Potency entry in test [2] and in [4] was “inactive” in each case.

As for `CCCCCCCCCCCCCN1CC(C)OC(C)C1` (configuration not stated), the Potency entry in [1], in test [2], in test [3], in test [4], in test [5] and in test [6] was “inactive” in each case. Further, in test [7], the Potency entry is “inactive”.

For the molecule `O=[N+]([O-])O.O=[N+]([O-])O.[Cd]`, the Potency is 5.45 µM (active) in test [1] and 1.72 µM (active) in test [3]. For the same molecule, the Potency entry in test [2] and in [4] was “inactive” each time.

For the molecule `[Cd+2].[Cl-].[Cl-]`, the Potency in [1] is 794 nM (active) and 344 nM (active); in test [3], 1.23 µM (active) and 611 nM (active); in [5] it was 54.9 µM (active) and 30.6 µM (active). Also, the Potency entry in [2] and in [4] was “inactive” throughout.

Take `C=CC(=O)N(C)C`: the Potency entry in test [1], in test [2], in [3], in test [4], in test [5] and in [6] was “inactive” throughout.

On to `COc1cc(C=O)cc2c1[C@H](COC(N)=O)[C@]1(OC(C)=O)ON2C[C@H]2[C@@H]1N2C(C)=O`, for which the Potency in [1] was 1.93 µM (active); in test [2], 0.193 µM (active); in test [3], 61.1 µM (active); in test [4], 61.1 µM (active); in test [5] it was 2.73 µM (active). Besides, in test [6], the Potency entry was “inactive”.

With `CC(=O)c1cc(C(C)(C)C)cc2c1CCC2(C)C`, the Potency entry in test [1], in test [2], in test [3], in test [4], in test [5] and in test [6] was “inactive” in each case. Besides, the Potency entry in test [7] is “inactive”.

With `Fc1cccc(Cl)c1CCl`, the Potency entry in test [1], in [2], in [3], in [4], in test [5] and in test [6] was “inactive” each time.

On to `ClCc1ccc(Cl)cc1Cl`, for which the Potency entry in test [1], in test [2], in [3], in test [4], in test [5] and in test [6] was “inactive” in each case.

With `CN(C)C(=S)S`, the Potency in test [1] was 15.8 µM (active) and 12.1 µM (active) and 15.4 µM (active); in [2] it was 19.7 µM (active) and 17.2 µM (active); in test [3] it was 8.81 µM (active) and 857 nM (active) and 12.2 µM (active). Besides, the Potency result in test [4] and in test [5] was “inactive” each time.

As for `C[C@]12Cc3nonc3C[C@@H]1CC[C@@H]1[C@@H]2CC[C@@]2(C)[C@H]1CC[C@]2(C)O`, the Potency result in test [1], in test [2], in test [4], in test [5], in test [8] and in test [9] was “inactive” throughout. For the same molecule, in test [7], the Potency entry was “inactive”. Also, the Potency in test [3] was 11.9 µM (active); in test [6], 29.8 µM (active).

`CCOP(=S)(OCC)OC(Cl)C(Cl)(Cl)Cl` (configuration not stated): the Potency entry in [1], in test [2], in test [3], in test [4], in test [5] and in test [6] was “inactive” throughout. Besides, the Potency in test [7] is 35.6 µM (active).

As for `C[C@]12CC[C@H]3[C@@H](CCC4=CC(=O)CC[C@@]43C)[C@@H]1CC[C@@H]2O`, the Potency entry in test [1], in test [2], in test [3], in test [4], in test [5] and in [7] was “inactive” in each case. Further, the Potency in [6] was 27.1 µM (active).

For `Clc1ccc(C(c2ccc(Cl)cc2)C(Cl)(Cl)Cl)cc1`, the Potency result in test [1], in test [2], in [4], in [5], in test [9] and in test [7] was “inactive” each time. Besides, the Potency in test [3] is 69.1 µM (active) and inactive; in test [6] it was 17.4 µM (active) and 13.3 µM (active); in [8] it was 22.4 µM (active). In addition, in [10], the max activation is 8.77% (inactive).

For the molecule `N#C/C=C/C#N`, the Potency entry in test [1], in test [2], in test [4] and in test [5] was “inactive” each time. Besides, the Potency in test [3] was 50.8 µM (active).

As for `CCCN(CC)CC1COC2(CCC(C(C)(C)C)CC2)O1` (configuration not stated), the Potency entry in [1], in test [2], in test [3], in test [4], in [5] and in test [6] was “inactive” in each case.

On to `N#Cc1ccc(O)cc1`, for which the Potency entry in test [1], in test [2], in [3], in test [4], in test [5] and in [6] was “inactive” throughout. Further, in [7], the Potency entry is “inactive”.

Turning to `CC(=[OH+])/C=C(/C)[O-].CC(=[OH+])/C=C(\C)[O-].CC(=[OH+])/C=C(\C)[O-].[Fe]`, the Potency entry in test [1], in [2], in test [3], in [4], in [5] and in [6] was “inactive” throughout. Further, the Potency result in test [7] is “inactive”.
